This is an account of results in PubChem BioAssay (NCATS).

Results filed as inconclusive are left out. Active and inactive are the calls of the source. Unless noted, the call rests on the fitted dose curve; in most records, active means well fitted cell-killing curve with a large enough effect; inconclusive means small, poorly fitted or top-dose-only effect; inactive means flat fitted curve, though single readings scatter.

Experiment [1] can be described thus: Cell Viability - LYMP2-020 (AID 986).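 Further: series mostly up to about 92 µM; cells exposed to compound for 24 h at 37 °C; plate controls were DMSO only for no effect and tetraoctylammonium bromide at 92 µM for full effect; nearly all actives have a fitted effect of over 55% in size.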 The method, boiled down:
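Seed 2500 cells per well and incubate 5 hr at 37 C. Add compounds at a concentration series and incubate 24 hr at 37 C. Add CellTiter-Glo, wait 30 min at RT, read luminescence, and fit a Hill curve for AC50.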

The nature of experiment [2]: Cell Viability - LYMP2-022 (AID 987).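 Further: 0% = DMSO alone and full effect = tetraoctylammonium bromide at 92 µM; nearly all actives have a fitted effect of over 55% in size.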 The procedure, abridged:
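Cells were seeded at 2500 per well, rested 5 hr at 37 C, and treated with titrated compounds for 24 hr at 37 C. Cellular ATP was then quantified by luciferase luminescence, and AC50 values were derived from Hill-modelled concentration-response curves.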

Experiment [3] in a line: Cell Viability - LYMP2-024 (AID 988).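 Further: plate controls were DMSO only for no effect and 92 µM tetraoctylammonium bromide for full effect; nearly all actives have a fitted effect of over 60% in size.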 The procedure, abridged: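 qHTS cytotoxicity, human lymphoblastoid line, complete medium; 24 h cpd treatment, 37 C; CellTiter-Glo ATP luminescence readout; tetraoctylammonium bromide positive control; AC50 via Hill fit.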
A short description of experiment [4]: Cell Viability - LYMP2-026 (AID 989).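 Further: cells exposed to compound for 24 h at 37 °C; on the % scale 0 is the no-effect control and ±100 the full control effect; nearly all actives have a fitted effect of over 50% in size.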 The method, boiled down: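 Cells are seeded at 2500 per well and held 5 hr at 37 C. Compounds are added in concentration series for 24 hr, then CellTiter-Glo reagent is applied and luminescence read.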
The nature of experiment [5]: Cell Viability - LYMP1-002 - Assay at 24 hr (AID 993). Further: on the % scale 0 is the no-effect control and ±100 the full control effect. The method, boiled down: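 Acute toxicity is measured as concentration-dependent loss of cellular ATP in a human lymphoblastoid line (Coriell LYMP1-002) after 24 h treatment in complete medium. ATP is quantified by luciferase luminescence and AC50 derived by Hill modelling.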
A short description of experiment [6]: Cell Viability - LYMP1-002 - Assay at 40 hr (AID 994).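 Further: 0% = DMSO only and full inhibition = 92 µM tetraoctylammonium bromide; nearly all actives have a fitted effect of over 60% in size.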 The procedure, abridged:
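Cells are plated at 2500 per well and rested 5 hr at 37 C. Compounds are added and incubated 40 hr at 37 C. CellTiter-Glo reagent is added for 30 min at room temperature before luminescence is read.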

Experiment [7] in a line: qHTS Assay for Identification of Small Molecule Inducers of Hypoxia Response (AID 2120; active means well fitted curve in the direction sought with a large enough effect in the signal ratio, with a control signal flat, not every such curve was filed as active; the % refers to the signal ratio; further: 0% is about no effect). The method, boiled down: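 Cell-based qHTS for reporter induction: hypoxia response element controlled beta-lactamase in ME-180 cells. Compounds incubated 17 h at 37 degrees C; activity from blue/green (460/530 nm) ratio, inducers ranked by AC50.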
For orientation: Quantitative high-throughput screening tests each substance at several concentrations.

The target in experiment [8] is Estrogen receptor (Homo sapiens) (UniProt P03372). The experiment is described as follows: qHTS assay for small molecule antagonists of estrogen receptor alpha signaling (AID 588513; active means well fitted curve in the direction sought with a large enough effect in the signal ratio, with a control signal flat, not every such curve was filed as active; the % refers to the signal ratio; further: on the % scale 0 is the no-effect control and ±100 the full control effect). The method, boiled down:
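Beta-lactamase reporter, antagonist mode, HEK 293 GripTite cells; 0.5nM E2 stimulus, 18 h, 37 C; CCF4 dye 2 h RT; fluorescence. IC50 and efficacy from Hill fits, normalized to E2 and DMSO.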

For experiment [9] the target is unchanged. The experiment is described as follows: qHTS assay for small molecule agonists of estrogen receptor alpha signaling (AID 588514; calls by dose curve;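 further: 0% = vehicle only and 100% = reference agonist; nearly all actives have a fitted effect of over 70% in size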). The method, boiled down:
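Efficacy is expressed against 20 nM 17-beta-estradiol (100%) and DMSO basal (0%); EC50 from Hill equation. Assay: beta-lactamase reporter in ER-alpha-UAS-bla HEK 293 cells, 18 h compound incubation, CCF4 detection.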

In experiment [10] the target is Androgen receptor (Homo sapiens) (UniProt P10275). The experiment is described as follows: qHTS assay for small molecule agonists of androgen receptor signaling (AID 588515; active means well fitted curve in the direction sought with a large enough effect in the signal ratio, with a control signal flat; the % refers to the signal ratio; further: on the % scale 0 is the no-effect control and ±100 the full control effect). The note with it: AR-UAS-bla HEK293, beta-lactamase ratio, agonist 16 h; stronger effect = higher value. The method, boiled down:
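Stimulation of an AR-responsive β-lactamase reporter in GripTite HEK293 cells was measured after 16 h compound exposure at 37 °C, via CCF4 fluorescence after 2 h RT. EC50 from Hill fits, normalized to R1881 at 30 nM.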

The target of experiment [11] is Bile acid receptor (Homo sapiens) (UniProt Q96RI1). The experiment in a line: qHTS assay for small molecule antagonists of farnesoid X receptor signaling (AID 588526; calls by dose curve; further: on the % scale 0 is the no-effect control and ±100 the full control effect). The method, boiled down:
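Concentration-response titrations were fitted to the Hill equation for half-maximal inhibition and maximal response, with data normalised to 50 uM chenodeoxycholic acid and DMSO control wells. Cells: FXR-UAS-bla HEK293T, dialyzed FBS.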

For experiment [12], the target named is Glucocorticoid receptor (Homo sapiens) (UniProt P04150). The experiment in a line: qHTS assay for small molecule agonists of glucocorticoid receptor signaling (AID 588532; active means well fitted curve in the direction sought with a large enough effect in the signal ratio, with a control signal flat; the % refers to the signal ratio;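 further: 100% = dexamethasone at 0.1 µM and 0% = DMSO only wells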). The note with it: HeLa MMTV-bla, beta-lactamase ratio, agonist, 18 h; stronger effect = higher value; percent of dexamethasone control, DMSO zero. The method, boiled down:
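Titration series, up to 92 uM, applied to GRE-bla HeLa cells for 18 h at 37 C. Detection by CCF4 FRET substrate after 2 h at RT.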

Experiment [13] shares this target. The experiment is described as follows: qHTS assay for small molecule antagonists of glucocorticoid receptor signaling (AID 588533; active means well fitted inhibition curve with a large enough effect in the signal ratio, with a control signal flat, not every such curve was filed as active; the % refers to the signal ratio). The procedure, abridged: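 Antagonist-mode qHTS: compound titrations added to GRE-bla HeLa cells, then dexamethasone 2 nM final; 18 h, 37 C. CCF4 FRET fluorescence normalized to dexamethasone and DMSO; IC50 from Hill fit.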
Experiment [14] has as its target Peroxisome proliferator-activated receptor gamma (Homo sapiens) (UniProt P37231). The experiment is described as follows: qHTS assay for small molecule agonists of peroxisome proliferator-activated receptor gamma signaling (AID 588536; active means well fitted curve in the direction sought with a large enough effect in the signal ratio, with a control signal flat, not every such curve was filed as active; the % refers to the signal ratio;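 further: 0% = DMSO basal wells and 100% = rosiglitazone at 2 µM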). The method, boiled down:
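Beta-lactamase reporter read-out: CCF4 fluorescence (ex 405, em 460/530 nm) after 2 h at RT. HEK293 GeneBLAzer cells were treated for 16 h at 37 C. Hill fits gave EC50 and efficacy versus 2 uM rosiglitazone (100%) and DMSO (0%).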

The target is the same in experiment [15]. The experiment is described as follows: qHTS assay for small molecule antagonists of peroxisome proliferator-activated receptor gamma signaling (AID 588537; active means well fitted inhibition curve with a large enough effect in the signal ratio, with a control signal flat, not every such curve was filed as active; the % refers to the signal ratio;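 further: reporter cells co-stimulated with 50 nM rosiglitazone agonist during compound treatment; % of control where 0% means no effect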). The procedure, abridged: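 Compounds are tested as concentration series for inhibition of rosiglitazone-driven (50 nM) reporter expression in GeneBLAzer PPAR-gamma-UAS-bla HEK293 cells. After 16 h at 37 C, CCF4 substrate is added for 2 h at room temperature and blue/green fluorescence is measured.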

Experiment [16] concerns the target Vitamin D3 receptor (Homo sapiens) (UniProt P11473). The experiment is described as follows: qHTS assay for small molecule antagonists of vitamin D receptor signaling (AID 588541; calls by dose curve). The procedure, abridged:
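VDR-UAS-bla HEK293T cells (2000/well, 2% charcoal-stripped FBS) were treated with titrated compounds plus 1-alpha,25-dihydroxyvitamin D3 (50 nM or 3 nM final) for 16 h at 37 C. CCF4 beta-lactamase fluorescence was read; Hill fits gave IC50.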

The target is the same in experiment [17]. The experiment is described as follows: qHTS assay for small molecule agonists of vitamin D receptor signaling (AID 588543; calls by dose curve;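 further: 0% = DMSO basal and 100% = reference agonist control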). The method, boiled down: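 β-lactamase reporter, VDR-UAS-bla HEK293T, agonist mode. Cells plated 5 h at 37 °C, compound titration 16 h at 37 °C, CCF4 dye 2 h RT, ratio 460/530 nm. Hill fit → EC50, efficacy vs 50 nM 1α,25-(OH)2D3.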

The nature of experiment [18]: qHTS assay for small molecule antagonists of peroxisome proliferator-activated receptor delta signaling (AID 588535; active means well fitted inhibition curve with a large enough effect in the signal ratio, with a control signal flat, not every such curve was filed as active; the % refers to the signal ratio;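 on max response: cells co-treated with a PPAR-delta agonist as stimulator during compound exposure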). To be noted: HEK293T PPARd-UAS-bla, beta-lactamase FRET ratio, 18 h; 460 nm channel. The method, boiled down: (§1)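 Inhibition of PPAR-delta response element-driven beta-lactamase expression is measured in HEK293T cells exposed to a compound titration series for 18 hrs at 37 C. Half-maximal inhibition comes from Hill equation fitting.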

In experiment [19] the target is Peroxisome proliferator-activated receptor delta (Homo sapiens) (UniProt Q03181). The experiment is described as above. The method, boiled down: as §1
Chain of Peroxisome proliferator-activated receptor delta (Homo sapiens) (Q03181 whole entry, looked up): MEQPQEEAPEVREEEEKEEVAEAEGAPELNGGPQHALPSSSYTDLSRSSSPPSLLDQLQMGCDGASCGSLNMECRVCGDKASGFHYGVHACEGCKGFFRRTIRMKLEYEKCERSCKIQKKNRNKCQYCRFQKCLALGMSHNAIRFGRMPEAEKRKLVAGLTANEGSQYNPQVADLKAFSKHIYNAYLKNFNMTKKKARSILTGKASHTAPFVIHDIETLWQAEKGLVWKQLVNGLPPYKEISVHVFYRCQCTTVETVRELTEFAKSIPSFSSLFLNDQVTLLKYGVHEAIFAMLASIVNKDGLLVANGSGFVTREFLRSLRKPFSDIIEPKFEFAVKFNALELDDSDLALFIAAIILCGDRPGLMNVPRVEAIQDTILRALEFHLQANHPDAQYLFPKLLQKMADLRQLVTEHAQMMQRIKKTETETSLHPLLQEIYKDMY
The target in experiment [20] is Androgen receptor (Homo sapiens) (UniProt P10275). The experiment is described as follows: qHTS assay for small molecule antagonists of androgen receptor signaling (AID 588516; active means well fitted curve in the direction sought with a large enough effect in the signal ratio, with a control signal flat, not every such curve was filed as active; the % refers to the signal ratio; further: on the % scale 0 is the no-effect control and ±100 the full control effect). The procedure, abridged:
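HEK293 AR-UAS-bla cells, 10% dialyzed FBS medium; cpd titration + R1881 10 nM final, 16 h 37 C; CCF4 2 h RT; FRET ratio; IC50/efficacy via Hill fit.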

Chain of Androgen receptor (Homo sapiens) (P10275 whole entry, looked up): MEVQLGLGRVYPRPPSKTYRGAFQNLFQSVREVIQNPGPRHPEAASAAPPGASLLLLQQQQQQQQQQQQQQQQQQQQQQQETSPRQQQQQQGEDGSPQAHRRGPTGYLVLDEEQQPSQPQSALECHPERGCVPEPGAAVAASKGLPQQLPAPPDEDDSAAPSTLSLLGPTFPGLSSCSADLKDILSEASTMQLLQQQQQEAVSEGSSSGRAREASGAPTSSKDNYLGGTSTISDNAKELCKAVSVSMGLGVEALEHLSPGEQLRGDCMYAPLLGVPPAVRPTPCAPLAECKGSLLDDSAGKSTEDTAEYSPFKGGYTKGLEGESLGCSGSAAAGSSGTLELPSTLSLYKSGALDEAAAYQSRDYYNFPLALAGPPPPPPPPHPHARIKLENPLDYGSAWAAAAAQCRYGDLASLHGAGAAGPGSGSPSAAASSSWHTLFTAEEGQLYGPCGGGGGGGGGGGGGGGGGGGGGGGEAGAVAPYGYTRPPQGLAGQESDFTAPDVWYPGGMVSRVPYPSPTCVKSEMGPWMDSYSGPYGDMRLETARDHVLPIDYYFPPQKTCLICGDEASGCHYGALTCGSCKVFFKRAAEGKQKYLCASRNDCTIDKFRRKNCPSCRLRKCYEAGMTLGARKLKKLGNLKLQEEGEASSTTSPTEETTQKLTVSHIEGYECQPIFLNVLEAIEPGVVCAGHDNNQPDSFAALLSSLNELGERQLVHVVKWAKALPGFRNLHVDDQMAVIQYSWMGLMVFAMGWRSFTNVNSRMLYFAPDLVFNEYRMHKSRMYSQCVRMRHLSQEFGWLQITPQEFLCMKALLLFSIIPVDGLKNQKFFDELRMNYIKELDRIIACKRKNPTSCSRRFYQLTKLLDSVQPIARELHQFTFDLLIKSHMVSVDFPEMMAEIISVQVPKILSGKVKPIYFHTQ
Chain of Estrogen receptor (Homo sapiens) (P03372 whole entry, looked up): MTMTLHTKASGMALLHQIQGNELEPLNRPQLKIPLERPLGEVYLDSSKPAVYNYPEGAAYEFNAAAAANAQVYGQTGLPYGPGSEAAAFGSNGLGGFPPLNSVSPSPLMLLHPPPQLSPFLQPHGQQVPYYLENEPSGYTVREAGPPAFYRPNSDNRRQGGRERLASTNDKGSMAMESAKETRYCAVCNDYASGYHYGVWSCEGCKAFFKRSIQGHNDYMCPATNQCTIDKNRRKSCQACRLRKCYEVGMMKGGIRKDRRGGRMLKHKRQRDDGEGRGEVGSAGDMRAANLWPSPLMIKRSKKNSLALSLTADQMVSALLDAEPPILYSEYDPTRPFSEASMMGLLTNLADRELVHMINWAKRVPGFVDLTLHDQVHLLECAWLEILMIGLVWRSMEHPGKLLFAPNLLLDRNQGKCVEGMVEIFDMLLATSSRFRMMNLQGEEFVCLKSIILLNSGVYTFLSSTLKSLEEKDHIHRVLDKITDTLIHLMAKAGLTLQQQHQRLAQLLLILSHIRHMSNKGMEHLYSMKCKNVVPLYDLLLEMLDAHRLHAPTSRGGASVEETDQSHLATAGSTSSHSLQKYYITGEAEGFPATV
Chain of Glucocorticoid receptor (Homo sapiens) (P04150 whole entry, looked up): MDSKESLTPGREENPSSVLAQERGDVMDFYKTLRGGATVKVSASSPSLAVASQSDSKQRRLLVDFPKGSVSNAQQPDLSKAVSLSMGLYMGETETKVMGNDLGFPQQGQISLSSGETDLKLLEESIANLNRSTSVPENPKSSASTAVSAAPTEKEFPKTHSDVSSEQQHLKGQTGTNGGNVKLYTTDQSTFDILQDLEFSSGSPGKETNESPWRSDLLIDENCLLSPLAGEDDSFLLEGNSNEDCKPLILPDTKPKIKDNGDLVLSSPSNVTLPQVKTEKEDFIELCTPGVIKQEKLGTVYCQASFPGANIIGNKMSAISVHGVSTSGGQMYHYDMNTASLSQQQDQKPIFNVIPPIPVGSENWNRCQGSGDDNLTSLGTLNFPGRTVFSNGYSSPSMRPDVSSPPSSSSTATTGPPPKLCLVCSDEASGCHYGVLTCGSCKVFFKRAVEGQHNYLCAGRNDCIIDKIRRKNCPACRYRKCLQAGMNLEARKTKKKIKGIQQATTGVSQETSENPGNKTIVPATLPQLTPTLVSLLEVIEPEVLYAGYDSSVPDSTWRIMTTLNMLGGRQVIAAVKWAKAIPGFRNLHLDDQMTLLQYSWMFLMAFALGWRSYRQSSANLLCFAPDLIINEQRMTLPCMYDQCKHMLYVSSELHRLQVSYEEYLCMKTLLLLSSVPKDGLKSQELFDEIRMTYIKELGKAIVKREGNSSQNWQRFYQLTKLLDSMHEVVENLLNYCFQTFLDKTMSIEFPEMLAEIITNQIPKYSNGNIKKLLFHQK
Chain of Peroxisome proliferator-activated receptor gamma (Homo sapiens) (P37231 whole entry, looked up): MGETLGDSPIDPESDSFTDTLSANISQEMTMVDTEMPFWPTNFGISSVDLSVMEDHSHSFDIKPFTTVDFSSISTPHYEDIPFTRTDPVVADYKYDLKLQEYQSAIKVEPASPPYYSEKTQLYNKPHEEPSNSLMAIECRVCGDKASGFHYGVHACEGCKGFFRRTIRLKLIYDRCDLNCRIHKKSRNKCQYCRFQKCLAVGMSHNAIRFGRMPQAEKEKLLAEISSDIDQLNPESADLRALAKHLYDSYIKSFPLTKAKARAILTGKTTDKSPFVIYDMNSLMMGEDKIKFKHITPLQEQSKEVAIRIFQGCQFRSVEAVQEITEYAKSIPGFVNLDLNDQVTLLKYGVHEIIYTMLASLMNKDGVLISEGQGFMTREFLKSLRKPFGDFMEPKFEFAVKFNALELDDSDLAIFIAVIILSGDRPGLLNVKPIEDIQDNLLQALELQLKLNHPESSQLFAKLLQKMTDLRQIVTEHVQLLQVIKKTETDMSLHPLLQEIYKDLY
Chain of Bile acid receptor (Homo sapiens) (Q96RI1 whole entry, looked up): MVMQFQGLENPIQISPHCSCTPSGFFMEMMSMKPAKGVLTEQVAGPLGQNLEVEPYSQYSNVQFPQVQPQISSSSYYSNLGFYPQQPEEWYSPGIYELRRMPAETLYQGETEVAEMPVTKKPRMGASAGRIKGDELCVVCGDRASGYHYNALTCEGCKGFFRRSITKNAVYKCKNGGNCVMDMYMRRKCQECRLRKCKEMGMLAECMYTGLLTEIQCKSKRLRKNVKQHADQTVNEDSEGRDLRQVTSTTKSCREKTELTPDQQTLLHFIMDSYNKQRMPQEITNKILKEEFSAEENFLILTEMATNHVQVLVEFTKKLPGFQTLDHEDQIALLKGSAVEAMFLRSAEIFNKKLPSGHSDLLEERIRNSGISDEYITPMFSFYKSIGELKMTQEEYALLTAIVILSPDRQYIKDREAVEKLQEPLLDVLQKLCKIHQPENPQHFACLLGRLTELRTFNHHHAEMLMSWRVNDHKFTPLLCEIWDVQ
Chain of Vitamin D3 receptor (Homo sapiens) (P11473 whole entry, looked up): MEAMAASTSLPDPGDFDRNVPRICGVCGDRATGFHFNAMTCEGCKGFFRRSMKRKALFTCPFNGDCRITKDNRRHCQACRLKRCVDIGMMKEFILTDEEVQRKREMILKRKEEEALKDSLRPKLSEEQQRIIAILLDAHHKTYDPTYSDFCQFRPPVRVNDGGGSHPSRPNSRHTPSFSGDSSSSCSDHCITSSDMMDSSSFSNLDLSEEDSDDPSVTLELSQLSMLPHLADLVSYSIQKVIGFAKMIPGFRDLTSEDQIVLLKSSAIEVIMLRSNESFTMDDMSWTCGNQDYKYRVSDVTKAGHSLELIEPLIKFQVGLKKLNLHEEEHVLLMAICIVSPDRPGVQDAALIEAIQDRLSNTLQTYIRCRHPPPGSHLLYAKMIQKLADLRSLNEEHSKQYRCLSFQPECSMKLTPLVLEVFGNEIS

Turning to `CC(=O)Nc1ccc(N)cc1`, the Potency entry in [1], in [2], in experiment [3], in experiment [5], in experiment [6] and in experiment [9] was “inactive” throughout. In addition, the outcome in [4], in experiment [7], in [8], in experiment [11], in experiment [13] and in experiment [14] was inactive. In addition, the result in experiment [15], in [16] and in experiment [17] was inactive. The activation was -10.4% (inactive) in [10] and 1.17% (inactive) in [12].
Take `CC(N)CN` (stereo not drawn): the Potency result in experiment [1], in experiment [2], in experiment [3], in experiment [5], in experiment [6] and in [9] was “inactive” each time. Moreover, in experiment [19], the Potency entry was “inactive”. Besides, the call in experiment [4], in experiment [7], in experiment [8], in experiment [11], in [13] and in experiment [14] was inactive. Also, the call in experiment [16] and in experiment [17] was inactive. Moreover, the activation in experiment [12] is -2.03% (inactive). Moreover, the max response in [18] is 4.9%.
For the compound `NC(=O)/N=N/C(N)=O`, the Potency result in experiment [1], in experiment [2], in [5], in experiment [6], in experiment [9] and in experiment [19] was “inactive” each time. Moreover, the result in [4], in [7], in experiment [8], in experiment [11], in [13] and in experiment [14] was inactive. Moreover, the outcome in experiment [15], in experiment [16] and in experiment [17] was inactive. The activation in experiment [12] is 7.65% (inactive). Also, the max response in experiment [18] was -25.3%.
Consider `CCN(Cc1ccccc1)c1ccccc1`, for which the Potency entry in experiment [1], in experiment [2], in experiment [3], in experiment [5], in [6] and in experiment [9] was “inactive” throughout. Besides, the call in [4], in experiment [7], in [8], in experiment [20], in [14] and in experiment [15] was inactive. In addition, in experiment [10], the activation is 11.1% (inactive).
For the compound `CCOc1ccc(NC(C)=O)cc1N`, the Potency result in experiment [1], in experiment [2], in [3], in experiment [5], in [6] and in experiment [9] was “inactive” in each case. In addition, the Potency entry in [19] was “inactive”. Moreover, the outcome in [4], in [7], in [8], in experiment [20], in experiment [16] and in experiment [17] was inactive. Also, in experiment [10], the activation is 0.896% (inactive). Moreover, the max response in [18] was -0.981%.
Take `CNC(=O)N(c1ccccc1)c1ccccc1`: the Potency entry in experiment [1], in [2], in experiment [3], in [5], in experiment [6] and in [9] was “inactive” each time. Further, the compound was called inactive in experiment [4], in experiment [7], in experiment [8], in experiment [20] and in experiment [14]. Further, the activation in experiment [10] was -11.4% (inactive).
With `FC(F)(F)c1cccc(Cl)c1`, the Potency result in experiment [1], in experiment [2], in experiment [3], in experiment [6] and in [9] was “inactive” in each case. For the same compound, the outcome in [7], in experiment [8], in [20], in experiment [11] and in [13] was inactive. The activation is 4.73% (inactive) in [10] and -8.16% (inactive) in [12].
With `BrC(Br)C(Br)Br`, the Potency result in [1], in [2], in [3], in experiment [5], in [6] and in experiment [9] was “inactive” each time. Besides, the Potency result in experiment [19] is “inactive”. Besides, the call in [4], in experiment [7], in experiment [8], in experiment [20], in experiment [14] and in experiment [15] was inactive. Also, the result in [16] and in [17] was inactive. The activation was 2.87% (inactive) in experiment [10] and -1.02% (inactive) in experiment [12]. The max response in experiment [18] was -3.11%.
Regarding `Cc1cc(C)cc([N+](=O)[O-])c1`, the Potency entry in experiment [1], in experiment [2], in [3], in experiment [5], in experiment [6] and in experiment [9] was “inactive” throughout. Besides, in [19], the Potency result was “inactive”. Also, the call in experiment [4], in experiment [7], in experiment [8], in [11], in experiment [13] and in [14] was inactive. Besides, the compound was called inactive in experiment [16] and in experiment [17]. Further, in [12], the activation is -8.13% (inactive). Besides, the max response in [18] was -43.4%.
